The sequences below were run on LXRa homodimer (NR concentration 270 nM) (assay: PBM binding z-score (relative to random genomic background probes); higher = stronger binding; sequences stand for … in GC…GCGATTGACAGCGTAGAATGAAGG).
Procedure, shortened: (§1)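 Each nuclear receptor dimer, without ligand, was incubated for 1 h on custom Agilent 4×180K protein-binding microarrays. Binding was detected with antibodies against each partner (one per run), and scanned fluorescence was regression-normalized. The binding z-scores are referenced to random human genomic background probes.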
GCATATAGGTAATACCAGGTGAAAGTCCGATTGT gave a PBM binding z-score of 0.172.
Sequence TCAGAAAGGTGAAGGTAACTCAGGTACGCAGTCG has a PBM binding z-score of 0.105.
Sequence GGAACGAGGGCATACGAGTTGATAGCATGGCGAT has a PBM binding z-score of -0.418.
Work on AGAATGAGGTTACCGAAGATCAGGGAAACGCTTG yielded a PBM binding z-score of -0.477.
With CCGACTGGGGCAGAAAGGTAACCATACCATCCGG the PBM binding z-score was -0.528.
In the case of AGTCACAGTTCACTAGGTAACGTAAGATTCAGCT, the PBM binding z-score is reported as 0.659.
GATCGGAGGACAAGGTCAGAGCTTTGTCCGTAGA gave a PBM binding z-score of -0.502.
CTCGAAAGGTCGGTTGAGGCGAGTATACGGATAA showed a PBM binding z-score of -0.238.
ACAGACAGGTGTTGAAGGTAACTCAGGCTATCAT was tested, and the PBM binding z-score was -0.136.
With GTACCAAGGTGAATAGGTCATTGATGAGTAGGCG the PBM binding z-score was 1.28.
In the case of AGAATAAGGTTATTAAGATCAGGGAATTGCGGTC, the PBM binding z-score is reported as 0.352.
In the case of ATTTCTAGGTAAAGATAGTTCAGTGAATGCAAAT, the PBM binding z-score is reported as 0.857.
CGAACTAGGTCAAGGACTGTGAATCTCCGCACGC showed a PBM binding z-score of -0.179.
TCTTGTAGATCAACAGGAGGTTAAGAATGATCGA was tested, and the PBM binding z-score was 0.072.
Sequence CGTCCAAGGTCAATGCTTGGTCAGTGAAAGCATT has a PBM binding z-score of 0.472.
Sequence CCTATTAGTCGACCATAAGGGCAACCGAAGCTCG has a PBM binding z-score of -0.217.
TATACAGGGTCAAAGGCGAGAGTACGAATGTCGA was tested, and the PBM binding z-score was 2.21.
TCTTGTAGATCAATAGAGGTTAAGGAAGTGCGCT showed a PBM binding z-score of 0.324.

These sequences were tested on LXRb:RXRa (NR concentration 270 nM, RXRa partner concentration 90 nM) in the same assay as above.
Procedure, shortened: as §1
CGTCCAAGGTCATAGGAGATCAGTGAAGACAGAT showed a PBM binding z-score of 3.92.
CCTTACGGGTCAAGGCTATAGCACGGGTGGTACG showed a PBM binding z-score of 2.59.
With CGAACGAGGGCATGAGTTGATAGCAAATGCCGAT the PBM binding z-score was 0.279.
CCAGACAGGTGAGAAGGTAACTCCGCCTCGATTA gave a PBM binding z-score of -0.163.
Work on TCTACTAGTTGATTAGGGCAACCGAAACAGCGGA yielded a PBM binding z-score of 0.0832.
With GAGACAGGGTCAAGGCCAGAGTACGCGTATTGAT the PBM binding z-score was 3.43.
TCTAGTTGGTCACGGAGGTCACTCACGACGGGTA showed a PBM binding z-score of 2.84.
CTCGAAAGGTCGGTTGAGGTGTGTATACGGATAA gave a PBM binding z-score of 1.05.
Work on CCTACTGGGCCATTCAGAGTTCATTGATCATATG yielded a PBM binding z-score of 1.86.
Sequence CAGCCTAGGTTAGGGCCAGTATAGGAGGAACGTT has a PBM binding z-score of -0.633.
Sequence GCGACTGGGGCCAAGCAGGTTACCATAAGGTTGG has a PBM binding z-score of -0.129.
In the case of CGAACGAGGGCATGAGTTGATGGCAAATGCCGAT, the PBM binding z-score is reported as -0.235.
GGAACGATGGCAAGTTGATAGCAGAGTTTGATGG gave a PBM binding z-score of -0.971.
Sequence CGTCCAAGGTCAAAGGTCAGTCAAGAGATGACGG has a PBM binding z-score of 6.77.
CGTCCAAGGTCAAAGGTCAGTGCAGAGATGACGG gave a PBM binding z-score of 6.47.
With CCTTCTGGGCCAAAGGTCATTGATTCCAATGCTC the PBM binding z-score was 5.
In the case of TTTTGTAGATCAAGCAGGTTAAGAAAGCCTGAGT, the PBM binding z-score is reported as 0.194.
AAGACAGGGTCATCGTAGGCCAGAGTACGCACAG gave a PBM binding z-score of 4.06.
With GCTAGCAGGCCATTTAGGTCACTCAATGACGGGC the PBM binding z-score was -0.158.
AATACAGGGTCACTAGGCCAGAGTTGGTACGAAT was tested, and the PBM binding z-score was 3.75.
In the case of TCATATAGGTAATACAGGTGAAAGTGGGCATCTA, the PBM binding z-score is reported as 1.21.
Work on CGAACTAGGTCTAGGACAGTGAATCTCCGCACGC yielded a PBM binding z-score of -1.12.
GCATATAGGTAATACCAGGTGAAAGTCCGATTGT gave a PBM binding z-score of 0.185.
TCAGAAAGGTGAAGGTAACTCAGGTACGCAGTCG gave a PBM binding z-score of 1.67.
Sequence GGAACGAGGGCATACGAGTTGATAGCATGGCGAT has a PBM binding z-score of -0.0696.
AGAATGAGGTTACCGAAGATCAGGGAAACGCTTG showed a PBM binding z-score of 2.19.
Sequence CCGACTGGGGCAGAAAGGTAACCATACCATCCGG has a PBM binding z-score of -0.363.
Work on AGTCACAGTTCACTAGGTAACGTAAGATTCAGCT yielded a PBM binding z-score of 1.19.
Work on GATCGGAGGACAAGGTCAGAGCTTTGTCCGTAGA yielded a PBM binding z-score of 0.993.
With CTCGAAAGGTCGGTTGAGGCGAGTATACGGATAA the PBM binding z-score was 0.925.
For ACAGACAGGTGTTGAAGGTAACTCAGGCTATCAT, the PBM binding z-score was -0.298.
Work on GTACCAAGGTGAATAGGTCATTGATGAGTAGGCG yielded a PBM binding z-score of 2.14.
Work on AGAATAAGGTTATTAAGATCAGGGAATTGCGGTC yielded a PBM binding z-score of 1.32.
With ATTTCTAGGTAAAGATAGTTCAGTGAATGCAAAT the PBM binding z-score was 1.02.
For CGAACTAGGTCAAGGACTGTGAATCTCCGCACGC, the PBM binding z-score was 1.36.
Sequence TCTTGTAGATCAACAGGAGGTTAAGAATGATCGA has a PBM binding z-score of 0.703.
CGTCCAAGGTCAATGCTTGGTCAGTGAAAGCATT was tested, and the PBM binding z-score was 3.42.
For CCTATTAGTCGACCATAAGGGCAACCGAAGCTCG, the PBM binding z-score was 0.208.
TATACAGGGTCAAAGGCGAGAGTACGAATGTCGA showed a PBM binding z-score of 4.53.
In the case of TCTTGTAGATCAATAGAGGTTAAGGAAGTGCGCT, the PBM binding z-score is reported as 1.5.

These sequences were tested on LXRb homodimer (NR concentration 270 nM) in the same assay as above.
Procedure, shortened: as §1
CGTCCAAGGTCATAGGAGATCAGTGAAGACAGAT showed a PBM binding z-score of 0.511.
For CCTTACGGGTCAAGGCTATAGCACGGGTGGTACG, the PBM binding z-score was -0.119.
CGAACGAGGGCATGAGTTGATAGCAAATGCCGAT showed a PBM binding z-score of -0.902.
Sequence CCAGACAGGTGAGAAGGTAACTCCGCCTCGATTA has a PBM binding z-score of -0.188.
TCTACTAGTTGATTAGGGCAACCGAAACAGCGGA was tested, and the PBM binding z-score was -0.553.
GAGACAGGGTCAAGGCCAGAGTACGCGTATTGAT showed a PBM binding z-score of -0.789.
With TCTAGTTGGTCACGGAGGTCACTCACGACGGGTA the PBM binding z-score was 0.542.
With CTCGAAAGGTCGGTTGAGGTGTGTATACGGATAA the PBM binding z-score was 0.0615.
With CCTACTGGGCCATTCAGAGTTCATTGATCATATG the PBM binding z-score was -0.389.
Work on CAGCCTAGGTTAGGGCCAGTATAGGAGGAACGTT yielded a PBM binding z-score of -1.42.
In the case of GCGACTGGGGCCAAGCAGGTTACCATAAGGTTGG, the PBM binding z-score is reported as -1.37.
CGAACGAGGGCATGAGTTGATGGCAAATGCCGAT showed a PBM binding z-score of -0.92.
With GGAACGATGGCAAGTTGATAGCAGAGTTTGATGG the PBM binding z-score was -1.01.
Work on CGTCCAAGGTCAAAGGTCAGTCAAGAGATGACGG yielded a PBM binding z-score of 1.83.
Work on CGTCCAAGGTCAAAGGTCAGTGCAGAGATGACGG yielded a PBM binding z-score of 1.91.
CCTTCTGGGCCAAAGGTCATTGATTCCAATGCTC gave a PBM binding z-score of 1.15.
Sequence TTTTGTAGATCAAGCAGGTTAAGAAAGCCTGAGT has a PBM binding z-score of -0.0652.
Sequence AAGACAGGGTCATCGTAGGCCAGAGTACGCACAG has a PBM binding z-score of 0.0441.
GCTAGCAGGCCATTTAGGTCACTCAATGACGGGC gave a PBM binding z-score of -1.25.
AATACAGGGTCACTAGGCCAGAGTTGGTACGAAT was tested, and the PBM binding z-score was 0.616.
TCATATAGGTAATACAGGTGAAAGTGGGCATCTA gave a PBM binding z-score of 0.302.
In the case of CGAACTAGGTCTAGGACAGTGAATCTCCGCACGC, the PBM binding z-score is reported as -0.723.
With GCATATAGGTAATACCAGGTGAAAGTCCGATTGT the PBM binding z-score was -0.363.
Work on TCAGAAAGGTGAAGGTAACTCAGGTACGCAGTCG yielded a PBM binding z-score of -0.156.
GGAACGAGGGCATACGAGTTGATAGCATGGCGAT gave a PBM binding z-score of -0.795.
For AGAATGAGGTTACCGAAGATCAGGGAAACGCTTG, the PBM binding z-score was -0.522.
CCGACTGGGGCAGAAAGGTAACCATACCATCCGG gave a PBM binding z-score of -1.18.
With AGTCACAGTTCACTAGGTAACGTAAGATTCAGCT the PBM binding z-score was 0.166.
With GATCGGAGGACAAGGTCAGAGCTTTGTCCGTAGA the PBM binding z-score was -1.3.
CTCGAAAGGTCGGTTGAGGCGAGTATACGGATAA gave a PBM binding z-score of -0.22.
ACAGACAGGTGTTGAAGGTAACTCAGGCTATCAT gave a PBM binding z-score of -0.389.
Sequence GTACCAAGGTGAATAGGTCATTGATGAGTAGGCG has a PBM binding z-score of -0.295.
Sequence AGAATAAGGTTATTAAGATCAGGGAATTGCGGTC has a PBM binding z-score of -0.02.
Sequence ATTTCTAGGTAAAGATAGTTCAGTGAATGCAAAT has a PBM binding z-score of 0.567.
Work on CGAACTAGGTCAAGGACTGTGAATCTCCGCACGC yielded a PBM binding z-score of -0.152.
In the case of TCTTGTAGATCAACAGGAGGTTAAGAATGATCGA, the PBM binding z-score is reported as -0.4.
For CGTCCAAGGTCAATGCTTGGTCAGTGAAAGCATT, the PBM binding z-score was 0.327.
Work on CCTATTAGTCGACCATAAGGGCAACCGAAGCTCG yielded a PBM binding z-score of 0.406.
Work on TATACAGGGTCAAAGGCGAGAGTACGAATGTCGA yielded a PBM binding z-score of 2.51.
TCTTGTAGATCAATAGAGGTTAAGGAAGTGCGCT was tested, and the PBM binding z-score was -0.201.
